Assay outcomes: PubChem BioAssay, several laboratories
MPTP inh – mitochondrial permeability transition pore inhibitors, primary screen, biochemical, isolated mouse mitochondria, absorbance | Ca2+ swelling absorbance, 30 min | 1.4% of 360,000 active | inhibition, % at 10 µM;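 active = inhibition of 50% or more, scaled per plate between neutral and stimulator controls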
GRIN3A LBD mod – binders of NR3A ligand-binding domain, primary screen, biophysical, differential scanning fluorimetry, uHTS. NR3A LBD differential scanning fluorimetry, Tm shift; 0% = protein alone, 100% = glycine-bound protein. 2.5% of 340,000 active. Glutamate receptor ionotropic, NMDA 3A (GRIN3A) ligand-binding domain. Tm shift relative to glycine control, % at 25 µM;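 active = melting temperature shift of at least 10% of the positive control shift, at one fixed dose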
CRFBP-R2 block – antagonists of CRF-BP/CRF-R2 complex, primary screen, cell-based, HEK293, calcium dye fluorescence, uHTS. AID 588475, 2011. inhibition, % at 11.8 µM. CRF-induced calcium fluorescence. 0.59% of 350,000 active;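 active = inhibition of the ligand-induced calcium signal above about 50% at the single tested concentration, limit read from the data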
CRFBP-R2 agonist – agonists of CRF-BP/CRF-R2 complex, primary screen, cell-based, HEK293, calcium dye fluorescence, uHTS. 0.46% of 350,000 active. activation, % at 13.2 µM. calcium dye fluorescence (FLIPR); percent of saturating CRF peptide response;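 active = activation of at least 50%, plus an integration ratio under a set limit after plate pattern correction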
ANO1 activ – TMEM16A chloride channel activators or potentiators, primary screen, cell-based, HTS; B-score at 10 µM; Anoctamin-1 (Mus musculus), Q8BHY3; 0.3% of 340,000 active; AID 623877, 2012; HEK293 TMEM16A/YFP-H148Q/I152L, iodide quench fluorescence; active compounds read low;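 active = fluorescence-ratio B-score plate-corrected deviation score at least 3 library SD below zero, with starting fluorescence score within 5 deviations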;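 note: channel opened by trigger with iodide after compound preincubation; score built on the fluorescence ratio of max minus min over baseline; more negative score means more quench and so TMEM16A activation or potentiation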
Target sequence (Q8BHY3 whole entry, looked up): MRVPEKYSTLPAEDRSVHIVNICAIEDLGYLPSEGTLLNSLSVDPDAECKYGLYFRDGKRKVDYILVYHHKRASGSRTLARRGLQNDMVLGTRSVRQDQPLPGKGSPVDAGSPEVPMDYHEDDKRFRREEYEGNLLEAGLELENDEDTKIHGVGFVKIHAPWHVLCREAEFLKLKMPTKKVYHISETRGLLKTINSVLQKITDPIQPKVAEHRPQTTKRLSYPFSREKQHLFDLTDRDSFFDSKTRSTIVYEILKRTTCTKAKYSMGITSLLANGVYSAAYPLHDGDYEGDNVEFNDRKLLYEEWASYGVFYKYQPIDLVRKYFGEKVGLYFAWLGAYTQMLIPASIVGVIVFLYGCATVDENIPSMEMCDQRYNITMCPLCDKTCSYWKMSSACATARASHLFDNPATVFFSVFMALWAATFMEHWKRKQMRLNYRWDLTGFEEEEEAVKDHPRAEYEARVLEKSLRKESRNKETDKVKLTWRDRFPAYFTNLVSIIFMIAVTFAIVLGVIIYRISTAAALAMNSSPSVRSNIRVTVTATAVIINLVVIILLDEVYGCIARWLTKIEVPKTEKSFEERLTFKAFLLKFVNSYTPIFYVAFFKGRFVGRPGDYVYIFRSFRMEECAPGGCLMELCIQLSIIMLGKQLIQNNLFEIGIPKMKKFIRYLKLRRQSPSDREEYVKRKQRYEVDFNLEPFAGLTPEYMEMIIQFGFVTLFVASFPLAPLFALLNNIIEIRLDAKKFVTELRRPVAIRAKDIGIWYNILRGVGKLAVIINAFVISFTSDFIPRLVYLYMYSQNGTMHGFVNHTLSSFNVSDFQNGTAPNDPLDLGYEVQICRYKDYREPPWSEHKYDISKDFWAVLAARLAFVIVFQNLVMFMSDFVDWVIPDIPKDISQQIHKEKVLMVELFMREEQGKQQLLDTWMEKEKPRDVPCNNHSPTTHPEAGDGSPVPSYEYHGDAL
ANO1 block – TMEM16A chloride channel inhibitors, primary screen, cell-based, HTS; normalized B-score (activity score, 25-100; higher = stronger inhibition) at 10 µM; HEK293 TMEM16A/YFP iodide influx fluorescence, ionomycin; 1.2% of 310,000 active;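 active = ratio plate-corrected score three or more library SD toward inhibition, starting fluorescence score within five deviations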;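 note: score derived from kinetic fluorescence span divided by baseline fluorescence per well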
MPTP counter – fluorescence retest of MPTP screen hits in isolated mitochondria, single concentration; shares compounds with MPTP inh; membrane potential, Rhodamine 123 fluorescence; inhibition, % at 10 µM; 78% of 5,000 active; in the data active = inhibition above about 22%
MPTP abs DR – mitochondrial permeability transition pore inhibitors, dose response, biochemical, absorbance, uHTS hits; IC50, µM; shares compounds with MPTP inh; AID 651561, 2012; isolated mitochondria swelling; 58% of 780 active; in the data active = IC50 below about 20 µM
MPTP counter DR – fluorescent counter-screen in isolated mitochondria, dose response, counter-screen for MPTP inhibitor project, biochemical, fluorescence, uHTS hits. shares compounds with MPTP inh. isolated mitochondria counterscreen, fluorescence read-out. IC50, µM. 49% of 780 active. AID 651564, 2012; in the data active = IC50 below about 80 µM
Of the large screens only hits and unclear results are named; the others gave an inactive call (follow-up assays come after a bar, where shown). A selection: hits, their analogues and other compounds. The true share with any hit is near 5.1%.

COc1cccc(NC(=O)[C@@H](NC(=O)N2CCn3c2nc2ccccc23)C(C)C)c1	none
CCn1c(C)cc(/C=C2/SC(=S)N(CC(=O)O)C2=O)c1C	none
CCCCCCc1cc2cc(S(=O)(=O)c3ccc(F)c(Cl)c3)c(=O)oc2cc1O	MPTP inh 79, GRIN3A LBD mod 33 | MPTP counter 86
CC(=O)Nc1ccc(NC(=O)CSc2nnc(CC(C)O)n2-c2ccccc2)cc1 (stereo unspecified)	none
Cc1ccc(/C=C2/SC(=S)N(CCCC(=O)Nc3cc([N+](=O)[O-])ccc3O)C2=O)cc1	MPTP inh 64 | MPTP counter inactive | MPTP abs DR 4.6 | MPTP counter DR <2.5
CC1=CN2C(=NC(=O)CC2(C)C(=O)N(CC(=O)NC2CCCC2)Cc2ccc(Cl)cc2)C=C1 (stereo unspecified)	none
CCCN(C(=O)CSc1nnc(-c2ccncc2)n1CCC)c1c(N)n(Cc2ccccc2)c(=O)[nH]c1=O	none (no result: GRIN3A LBD mod, ANO1 activ, ANO1 block)
Cc1ccc(/C=C\c2nccc3c2[nH]c2ccccc23)cc1	MPTP inh 75, GRIN3A LBD mod 14 | MPTP counter 61
CC12CCC(=O)C=C1CCC1C2C(O)CC2(C)C(c3csc(N)n3)CCC12 (stereo unspecified)	none (no result: ANO1 block)
N#CNC(=Nc1cccc(F)c1)SCc1ccccc1F	MPTP inh 77, CRFBP-R2 block 85 | MPTP counter 91
CCCN1C(C)C(C(=O)OCC)=CN(Cc2cccc(I)c2)S1(=O)=O (stereo unspecified)	none (no result: ANO1 block)
CCOc1cc(CNCc2ccncc2)cc(Br)c1OCc1ccc(F)cc1	MPTP inh 98, ANO1 block 100 | MPTP counter inactive | MPTP abs DR 8.4 | MPTP counter DR 26
c1csc(C2Nc3ccccc3-c3nc4ccccc4n32)c1 (stereo unspecified)	MPTP inh 52, GRIN3A LBD mod 24 | MPTP counter 75
Fc1ccc(/C=C\c2nccc3c2[nH]c2ccccc23)cc1	MPTP inh 87, GRIN3A LBD mod 13 | MPTP counter 80
Cc1ccc(F)cc1NC(=O)Nc1cc(C(C)(C)C)nn1C	none
CCN(CC)CC(=O)Nc1ccc2c(c1)Nc1ccccc1CC2	MPTP inh 84 | MPTP counter inactive | MPTP abs DR 10 | MPTP counter DR 66
CC(NC(=O)c1cc(COc2ccccc2)on1)c1nccs1 (stereo unspecified)	none
O=C(COC(=O)c1ccccc1C(=O)N1CCN(c2ccccc2)CC1)Nc1ccccc1	none
O=C(O)c1ccccc1NSc1ccccc1[N+](=O)[O-]	none
COc1ccc(CCC(=O)N2CCN(S(=O)(=O)c3ccc(OC)c([N+](=O)[O-])c3)CC2)cc1	none (no result: GRIN3A LBD mod, ANO1 activ, ANO1 block)
O=[N+]([O-])c1ccccc1CNc1ccc(F)c(Cl)c1	MPTP inh 76.2 | MPTP counter 80.2
Fc1ccc(-[n+]2nc(Nc3ccccc3)sc2-c2cccc(Cl)c2Cl)cc1	MPTP inh 95 | MPTP counter 109
C/C(=N\NC(=O)c1cc(Cl)ccc1O)c1ccc(Br)s1	MPTP inh 94, CRFBP-R2 block 52 | MPTP counter inactive | MPTP abs DR 4.7 | MPTP counter DR <2.5
O=C(NCc1ccc2c(c1)OCO2)c1ccc(Br)cc1	none
O=C(Nc1ccc(Cl)cc1)Nc1nnc(-c2ccncc2)s1	MPTP inh 79, GRIN3A LBD mod 20 | MPTP counter 24
O=C1C=C(N2CCN(c3ccccn3)CC2)C(=O)c2c(O)ccc(O)c21	none (no result: ANO1 block)
O=C1c2ccccc2C(=O)N1OCCCN1C(=O)c2ccccc2S1(=O)=O	none (no result: ANO1 block)
CC(=O)c1ccc(NC(=O)Nc2ccc3c(c2)nc(C)n3C)cc1	none
O=C(O)c1cccc(Oc2ccc(C(=O)O)c([N+](=O)[O-])c2)c1	none (no result: ANO1 block)
COc1ccccc1N(Cc1ccccc1)S(=O)(=O)c1cccc(C(=O)NC2CC(C)(C)NC(C)(C)C2)c1	MPTP inh 84 | MPTP counter inactive | MPTP abs DR 7.6 | MPTP counter DR inactive
c1ccc2cc(CSCc3nc4ccccc4[nH]3)ccc2c1	MPTP inh 88 | MPTP counter 88
O=C1OC(COCC#Cc2ccccc2)CN1c1ccccc1 (stereo unspecified)	none (no result: GRIN3A LBD mod, ANO1 activ, ANO1 block)
O=C(O)c1ccccc1-c1ccc([N+](=O)[O-])cc1Cl	none (no result: GRIN3A LBD mod, ANO1 activ, ANO1 block)
Cc1cccc(S(=O)(=O)N2CCCc3ccccc32)c1	none
Cc1ccc(S(=O)(=O)N(CC(=O)Nc2ccc(Cl)c([N+](=O)[O-])c2)C2CCCCC2)cc1	MPTP inh 91, GRIN3A LBD mod 11 | MPTP counter 81
O=C1C=C(c2cccc(Cl)c2O)C[C@@H](c2ccc(Cl)cc2)C1	none (no result: ANO1 block)
COc1ccccc1-c1cn(S(=O)(=O)c2ccc(C)cc2)nc1N	none
CCOC(=O)CNC(=O)CSc1nnc(C)c(=O)[nH]1	none
CCCCNCCOCCOc1ccc(C)cc1Br	MPTP inh 61 | MPTP counter inactive | MPTP abs DR inactive | MPTP counter DR inactive
Cc1cccc(N2CCN(S(=O)(=O)c3c(C(=O)N4CCCCC4)c(C)n(C)c3C)CC2)c1C	none
COc1ccc(Cl)cc1NC(=O)c1ccco1	MPTP inh 80 | MPTP counter inactive | MPTP abs DR inactive | MPTP counter DR inactive
CCC(C(=O)OCC(=O)Nc1ccc(SC(F)F)cc1)c1ccccc1 (stereo unspecified)	MPTP inh 77.7, GRIN3A LBD mod 11.7 (no result: ANO1 block) | MPTP counter 87.6
Cc1ccc(S(=O)(=O)n2ccc3c(OCCOCCNCc4ccc(F)cc4)cccc32)cc1	MPTP inh 68 | MPTP counter 86
COc1cc(C[C@@H]2C(=O)OC[C@H]2Cc2ccc(OC)c(OC)c2)ccc1O	MPTP inh 92.5 (no result: ANO1 block) | MPTP counter 80.4
CCOC(=O)c1sc(NC(=O)c2cccc(S(=O)(=O)N3c4ccccc4CC3C)c2)cc1C (stereo unspecified)	MPTP inh 56, GRIN3A LBD mod 13 | MPTP counter 38
Cc1ccc(S(=O)(=O)N(C)C)cc1NC(=O)COC(=O)CCC1CCCCC1	none
NC(=S)n1[nH]c(-c2ccc([N+](=O)[O-])cc2)c(N=Nc2cccc(Cl)c2)c1=O	MPTP inh 89.5, GRIN3A LBD mod 24.6 (no result: ANO1 block) | MPTP counter 70.5
CCN(C(=O)CC(C)C)c1nnc(Cn2nnc3ccccc32)s1	none
